Results taken from PubChem BioAssay (NCI).
Compounds without any hit were thinned out: in the full panel of roughly 79,000, 15% have a hit. Unmarked numbers belong to inactive results. Rule as the data show it: active = growth inhibition above about 70%; inactive = the rest.

assay: NCI Yeast Anticancer Drug Screen. Data for the cln2 rad14 strain (AID 165);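 also: 0% = growth equal to vehicle treated cultures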; settings: S. cerevisiae cln2 rad14 strain, at 50.0 µM, hits give high values
Procedure, shortened: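 Yeast strain cln2 rad14, bearing defects in cell cycle control and DNA repair, serves as the test system; values reflect growth inhibition compared with vehicle.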

SMILES | growth inhibition [%]
CCOC(=O)C(CCC#N)(CCC#N)C(=O)OCC | -21.3
CCOC(=O)/C(C)=C\c1ccc(OC)c(OC)c1 | -34
CCc1ccccc1C(=O)N(CC)CC | 32
ON1CCCC1 | -6.6
NC(=S)N/N=C/c1ccc(OC(=O)COc2ccc(Cl)cc2)cn1 | -1.25
CC(C)(C)NCCC(O)c1cc(C(F)(F)F)nc2c(C(F)(F)F)cccc12 (stereo not drawn) | 21.1
Nc1cc(N)ncn1 | 22.5
CC1(C)CC(=O)C=C(N)C1 | 14.2
CCNC(=O)OCCc1c2ccccc2nc2ccccc12 | 36.1
C=CC(C)C(C)(C)O (stereo not drawn) | 4.25
Clc1ncnc2nc[nH]c12 | 16.9
CC(C)Sc1ncnc2nc[nH]c12 | -0.9
CC(=O)OCC1CCC(COC(C)=O)CC1 (stereo not drawn) | -5.95
O=C1C=C[C@H](O)[C@@]2(CO)O[C@@H]12 | -6.1
C/C(=N\O)c1ccccn1 | 1.15
COc1ccc(C2CCCCC2=O)cc1 (stereo not drawn) | 5.3
O=Cc1c(O)c2ccccc2[nH]c1=O | 9.5
O=C(O)CCCCCNC(=O)OCc1ccccc1 | 29.9
CCCCOC(=O)c1ccccc1O | -3.05

SMILES | growth inhibition [%]
Cc1cc(C(=O)c2ccccc2)cc(C)c1O | 5.2
C#CC(O)c1ccccc1 (stereo not drawn) | -11.6
CCOC(=O)c1c(C)[nH]c(C)c1C=O | -1.15
Nc1ncnc2c1ncn2C1OC(CO)C2OC21 (stereo not drawn) | 12.5
CC(=O)N(C)N=Nc1ccc(C)cc1 | 4
COc1cccc(C(=O)NNC(=O)c2cccc3ccccc23)c1 | -10.4
COc1cc(C(=O)O)c(O)c(C(C)(C)C)c1 | -2.45
COc1cc2c(c(OC)c1OC)-c1ccc(SC)c(=O)cc1[C@@H](NC1OC(CO)C(O)C(O)C1O)CC2 (stereo partly drawn) | 6.2
CC(=O)[C@@]1(O)CC[C@H]2[C@@H]3CC[C@@H]4CC(=O)CC[C@]4(C)[C@H]3[C@@H](O)C[C@@]21C | -51.6
O=C1C=C(c2ccccc2)C(O)(c2ccccc2)C1 (stereo not drawn) | 5.1
COc1nc(Nc2cccc(C(F)(F)F)c2)nc(OC)n1 | 7.9
CC(C)NC(=O)OCc1c(COC(=O)NC(C)C)c(-c2ccc(Cl)cc2)n2c1CCC2 | 9.25
C(=C\c1ccncc1)/c1ccncc1 | -0.55
NNC(=O)c1ccccc1N | -11.2
CC12CCC3c4ccc(O)cc4CCC3C1CCC2=O (stereo not drawn) | 12.7
NNC(=O)CCCCl | 2.75
Cc1cccc(C)c1NC(=S)/N=C\c1c(O)[nH]c(=O)[nH]c1=O | -24.3
O=C(CCl)Oc1ccc([N+](=O)[O-])cc1 | 11.7

assay: NCI Yeast Anticancer Drug Screen. Data for the bub3 strain (AID 167); settings: S. cerevisiae bub3 mutant strain, at 50.0 µM, hits give high values
Procedure, shortened: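 Steps: expose the mutant yeast strain to compound; grow alongside vehicle-treated cultures; measure growth; express inhibition against the vehicle cultures.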

SMILES | growth inhibition [%]
CCOC(=O)C(CCC#N)(CCC#N)C(=O)OCC | 12.6
CC(C)(C)NCCC(O)c1cc(C(F)(F)F)nc2c(C(F)(F)F)cccc12 (stereo not drawn) | -11.9
CC1(C)CC(=O)C=C(N)C1 | -4.7
CC(=O)OCC1CCC(COC(C)=O)CC1 (stereo not drawn) | 19.7
C#CC(O)c1ccccc1 (stereo not drawn) | 0.9
CCOC(=O)c1c(C)[nH]c(C)c1C=O | 52.5
COc1nc(Nc2cccc(C(F)(F)F)c2)nc(OC)n1 | 23.2
CC(C)NC(=O)OCc1c(COC(=O)NC(C)C)c(-c2ccc(Cl)cc2)n2c1CCC2 | -6.75
NNC(=O)CCCCl | -21.3

assay: NCI Yeast Anticancer Drug Screen. Data for the mlh1 rad18 strain (AID 175); settings: S. cerevisiae mlh1 rad18 strain growth inhibition; at 50.0 µM; hits give high values
Procedure, shortened: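 Steps: expose repair-defective yeast to compound; measure growth; express inhibition against vehicle-treated controls.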

SMILES | growth inhibition [%]
CCOC(=O)C(CCC#N)(CCC#N)C(=O)OCC | 38.7
CCOC(=O)/C(C)=C\c1ccc(OC)c(OC)c1 | 18.9
CCc1ccccc1C(=O)N(CC)CC | -6.65
ON1CCCC1 | 1.5
NC(=S)N/N=C/c1ccc(OC(=O)COc2ccc(Cl)cc2)cn1 | 9.5
CC(C)(C)NCCC(O)c1cc(C(F)(F)F)nc2c(C(F)(F)F)cccc12 (stereo not drawn) | 0.15
Nc1cc(N)ncn1 | 26.7
CC1(C)CC(=O)C=C(N)C1 | 5.45
CCNC(=O)OCCc1c2ccccc2nc2ccccc12 | 54.2
C=CC(C)C(C)(C)O (stereo not drawn) | -2.4
Clc1ncnc2nc[nH]c12 | -39.4
CC(C)Sc1ncnc2nc[nH]c12 | 2.5
CC(=O)OCC1CCC(COC(C)=O)CC1 (stereo not drawn) | -3.9
O=C1C=C[C@H](O)[C@@]2(CO)O[C@@H]12 | 11.7
C/C(=N\O)c1ccccn1 | 1.45
COc1ccc(C2CCCCC2=O)cc1 (stereo not drawn) | -11.8
O=Cc1c(O)c2ccccc2[nH]c1=O | 3.85
O=C(O)CCCCCNC(=O)OCc1ccccc1 | 9.3
CCCCOC(=O)c1ccccc1O | 20.5

SMILES | growth inhibition [%]
Cc1cc(C(=O)c2ccccc2)cc(C)c1O | 30.4
C#CC(O)c1ccccc1 (stereo not drawn) | -0.65
CCOC(=O)c1c(C)[nH]c(C)c1C=O | 3.9
Nc1ncnc2c1ncn2C1OC(CO)C2OC21 (stereo not drawn) | -30.4
CC(=O)N(C)N=Nc1ccc(C)cc1 | -4.05
COc1cccc(C(=O)NNC(=O)c2cccc3ccccc23)c1 | -20.9
COc1cc(C(=O)O)c(O)c(C(C)(C)C)c1 | 8.5
COc1cc2c(c(OC)c1OC)-c1ccc(SC)c(=O)cc1[C@@H](NC1OC(CO)C(O)C(O)C1O)CC2 (stereo partly drawn) | 3.45
CC(=O)[C@@]1(O)CC[C@H]2[C@@H]3CC[C@@H]4CC(=O)CC[C@]4(C)[C@H]3[C@@H](O)C[C@@]21C | -13.5
O=C1C=C(c2ccccc2)C(O)(c2ccccc2)C1 (stereo not drawn) | 6.15
COc1nc(Nc2cccc(C(F)(F)F)c2)nc(OC)n1 | 6.25
CC(C)NC(=O)OCc1c(COC(=O)NC(C)C)c(-c2ccc(Cl)cc2)n2c1CCC2 | -24.4
C(=C\c1ccncc1)/c1ccncc1 | 23.6
NNC(=O)c1ccccc1N | -1.55
CC12CCC3c4ccc(O)cc4CCC3C1CCC2=O (stereo not drawn) | 3.45
NNC(=O)CCCCl | -0.2
Cc1cccc(C)c1NC(=S)/N=C\c1c(O)[nH]c(=O)[nH]c1=O | -57.2
O=C(CCl)Oc1ccc([N+](=O)[O-])cc1 | 26.6
